The target of test [1] is Estrogen receptor (Homo sapiens) (UniProt P03372). Description: qHTS assay for small molecule antagonists of estrogen receptor alpha signaling (AID 588513; active = well fitted curve in the direction sought with a large enough effect in the signal ratio, with a control signal flat, not every such curve was filed as active; the % refers to the signal ratio; note: % is set by controls: 0 for no effect and ±100 for the full control effect). The method, boiled down: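 Beta-lactamase reporter, antagonist mode, HEK 293 GripTite cells; 0.5nM E2 stimulus, 18 h, 37 C; CCF4 dye 2 h RT; fluorescence. IC50 and efficacy from Hill fits, normalized to E2 and DMSO.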
For orientation: In qHTS, concentration-response curves come from the screen itself.

The target is the same in test [2]. Description: qHTS assay for small molecule agonists of estrogen receptor alpha signaling (AID 588514).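 For activation: 0% = vehicle only and 100% = reference agonist.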 Note: nearly all actives have a fitted effect of over 70% in size. Note: potency is the fitted concentration of half-maximal effect. The method, boiled down:
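EC50 and efficacy came from Hill fits of beta-lactamase reporter signal (CCF4 dye, 2 h at room temperature) scaled between DMSO and 20 nM 17-beta-estradiol. Agonist mode: HEK293 ER-alpha-UAS-bla cells in charcoal/dextran-stripped serum medium, 18 h compound exposure at 37 C.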

For test [3], the target named is Peroxisome proliferator-activated receptor gamma (Homo sapiens) (UniProt P37231). The test can be described thus: qHTS assay for small molecule agonists of peroxisome proliferator-activated receptor gamma signaling (AID 588536; active = well fitted curve in the direction sought with a large enough effect in the signal ratio, with a control signal flat, not every such curve was filed as active; the % refers to the signal ratio;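 note: 0% = DMSO basal wells and 100% = rosiglitazone at 2 µM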). The essentials:
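This is an agonist-mode beta-lactamase reporter assay in HEK293 PPAR-gamma-UAS-bla cells with 1% charcoal/dextran FBS. Compound titrations ran 16 h at 37 C before CCF4 detection. EC50 and efficacy are Hill fits scaled to 2 uM rosiglitazone (100%) and DMSO basal.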

For test [4] the target is unchanged. The test can be described thus: qHTS assay for small molecule antagonists of peroxisome proliferator-activated receptor gamma signaling (AID 588537; active = well fitted inhibition curve with a large enough effect in the signal ratio, with a control signal flat, not every such curve was filed as active; the % refers to the signal ratio;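 note: reporter cells co-stimulated with 50 nM rosiglitazone agonist during compound treatment; % of control where 0% means no effect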). The method, boiled down: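 Fluorescence at 460 and 530 nm (405 nm excitation) reported beta-lactamase cleavage of CCF4 after 2 h room-temperature loading. HEK293 reporter cells in 1% charcoal/dextran-treated FBS had received compound and rosiglitazone for 16 h.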

The target of test [5] is Vitamin D3 receptor (Homo sapiens) (UniProt P11473). Description: qHTS assay for small molecule antagonists of vitamin D receptor signaling (AID 588541).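 Note: receptor activated by calcitriol during compound treatment; series mostly up to about 77 µM; % is set by controls: 0 for no effect and ±100 for the full control effect.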 The method, boiled down: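 VDR-UAS-bla HEK293T cells in 2% charcoal-stripped FBS were stimulated with 1-alpha,25-dihydroxyvitamin D3 (3 nM final) plus compound for 16 h at 37 C. The beta-lactamase CCF4 readout was normalized to 50 nM agonist and DMSO, and Hill fits gave IC50.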

Test [6] shares this target. The test can be described thus: qHTS assay for small molecule agonists of vitamin D receptor signaling (AID 588543).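 Note: 0% = DMSO basal and 100% = reference agonist control.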 The method, boiled down:
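β-lactamase reporter, VDR-UAS-bla HEK293T, agonist mode. Cells plated 5 h at 37 °C, compound titration 16 h at 37 °C, CCF4 dye 2 h RT, ratio 460/530 nm. Hill fit → EC50, efficacy vs 50 nM 1α,25-(OH)2D3.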

A short description of test [7]: qHTS assay for small molecule agonists of retinoid X receptor alpha signaling (AID 588544).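 For activation: 0% = DMSO basal wells and 100% = reference agonist.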 The settings on record: HEK293T RXRa-UAS-bla, beta-lactamase reporter, 18 h; 530 nm emission.
Test [8] concerns the target Retinoic acid receptor RXR-alpha (Homo sapiens) (UniProt P19793). The test is described as above.
The nature of test [9]: qHTS assay for small molecule antagonists of retinoid X receptor alpha signaling (AID 588546; active = well fitted inhibition curve with a large enough effect in the signal ratio, with a control signal flat, not every such curve was filed as active; the % refers to the signal ratio;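 note: cells stimulated with 9-cis-retinoic acid as agonist; % is set by controls: 0 for no effect and ±100 for the full control effect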). To be noted: HEK293T RXRa-UAS-bla, beta-lactamase ratio, antagonist mode; measured here: W530 green channel, cytotoxicity proxy. The method, boiled down: (§1)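 Beta-lactamase reporter inhibition, read as CCF4 fluorescence ratio (ex 405, em 460/530 nm) after 2 h at RT. HEK293T UAS-bla cells, 2500/well, were stimulated with 9-cis-RA at 500 or 100 nM final alongside test compound for 18 h at 37 C.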

Test [10] addresses Retinoic acid receptor RXR-alpha (Homo sapiens) (UniProt P19793). The test is described as above. The settings on record: HEK293T RXRa-UAS-bla, beta-lactamase ratio, antagonist mode. The method, boiled down:
as §1

Test [11] in a line: qHTS assay for small molecule activators of the nuclear factor-kappa B (NF-kB) signaling pathway (AID 651749; active = well fitted activation curve with a large enough effect in the signal ratio; the % refers to the signal ratio; note: series mostly up to about 77 µM; % of control where 0% means no effect). The settings on record: NF-kB-bla ME-180 cells, beta-lactamase FRET ratio, 16 h; activation: stronger effect = higher value. The method, boiled down: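 In this qHTS format, compounds acting as activators increase NF-kB-driven beta-lactamase in ME-180 cells, measured as disrupted FRET after 16 hr exposure at 37C and 5% CO2.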

Test [12] in a line: qHTS assay for environmental chemicals that activate the Aryl hydrocarbon Receptor (AhR) signaling pathway (AID 651777; active = well fitted curve in the direction sought with a large enough effect; an effect the other way counts as inactive or inconclusive; note: % of control where 0% means no effect; nearly all actives have a fitted effect of over 15% in size). The settings on record: 1A2-DRE human hepatoma cells, luciferase, 24 h; activation: stronger effect = higher value. The method, boiled down:
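Induction of CYP1A2 transcription through AhR is detected by luciferase in 1A2-DRE hepatoma cells. Compounds or DMSO act for 24 hr at 37 C before a 30 min One-Glo step at room temperature.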

For test [13], the target named is Peroxisome proliferator-activated receptor alpha (Homo sapiens) (UniProt Q07869). The test can be described thus: qHTS assay for small molecule agonists of the peroxisome proliferator-activated receptor alpha (PPARalpha) signaling pathway (AID 651778; active = well fitted curve in the direction sought with a large enough effect; an effect the other way counts as inactive or inconclusive; note: % of control where 0% means no effect). To be noted: PathHunter PPARalpha complementation, chemiluminescence, 6 h; max response: stronger effect = higher value. The method, boiled down:
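Enzyme-fragment complementation assay in which ligand-bound PPARalpha translocates and forms an active enzyme that generates chemiluminescence. Cells were plated overnight, exposed to compound for 6 hr at 37 C, and then given detection reagent for 60 min at room temperature.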

A short description of test [14]: qHTS assay for small molecule agonists of the antioxidant response element (ARE) signaling pathway measured by Nrf2-dependant transcriptional activity - cell viability counter screen (AID 720653; active = well fitted curve in the direction sought with a large enough effect in the repeat runs; an effect the other way counts as inactive or inconclusive; note: % is set by controls: 0 for no effect and ±100 for the full control effect). The settings on record: ARE-bla HepG2 viability, CellTiter-Glo ATP luminescence, 16 h; max response: stronger effect = lower value. The essentials:
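ARE-bla HepG2 cells treated with compounds for 16 h at 37C; this counter screen measures viability as intracellular ATP by CellTiter-Glo luminescence after 30 min at room temperature.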

Test [15] is described as follows: qHTS assay for cell viability of HEK293 cells (AID 743288; active = well fitted curve in the direction sought with a large enough effect; an effect the other way counts as inactive or inconclusive; note: % is set by controls: 0 for no effect and ±100 for the full control effect; nearly all actives have a fitted effect of over 50% in size). The settings on record: ATP luminescence (CellTiter-Glo), 18 h; max response: stronger effect = lower value. The method, boiled down:
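ATP luminescence (CellTiter-Glo) reports metabolically competent cell number after parental HEK293 cells, 2,000/well, were treated with DMSO-dissolved compounds for 18 h at 37 C; reagent incubation 30 min, room temperature.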

Test [16] is described as follows: qHTS assay for cell viability of the p53RE-bla HCT-116 cell line (AID 743292; active = well fitted curve in the direction sought with a large enough effect; an effect the other way counts as inactive or inconclusive; note: % is set by controls: 0 for no effect and ±100 for the full control effect; nearly all actives have a fitted effect of over 55% in size). The essentials:
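In this qHTS counter-screen, metabolically competent p53RE-bla HCT-116 cells were counted via their ATP content. Compounds were applied for 16 h at 37 C and luciferase-coupled luminescence was measured.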

The target in test [17] is Nuclear receptor subfamily 1 group I member 2 (Rattus norvegicus) (UniProt Q9R1A7). The test can be described thus: qHTS assay for small molecule activators of the rat pregnane X receptor (rPXR) signaling pathway (AID 651751; call rule not given here; note: 0% is about no effect). The settings on record: rPXR reporter cells, luciferase (One-Glo), 24 h.
Test [18] in a line: qHTS assay for small molecule activators of the human pregnane X receptor (PXR) signaling pathway (AID 720659; call rule not given here; note: 0% is about no effect).
Test [19] can be described thus: qHTS assay for small molecule antagonists of peroxisome proliferator-activated receptor delta signaling (AID 588535).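 Note: cells co-treated with a PPAR-delta agonist as stimulator during compound exposure.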 To be noted: HEK293T PPARd-UAS-bla, beta-lactamase FRET ratio, 18 h; 460 nm channel. The essentials:
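Fluorescence from CCF4-loaded GeneBLAzer PPAR-delta-UAS-bla HEK293T cells (2 hrs RT loading) quantified reporter inhibition after an 18 hr, 37 C compound exposure across a titration.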

In test [20] the target is Thyroid hormone receptor beta (Homo sapiens) (UniProt P10828). Description: qHTS assay for small molecule agonists of thyroid hormone receptor beta signaling (AID 588545).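 Note: 0% = DMSO only and 100% = 10 nM T3.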 The method, boiled down:
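Stimulation of a TR-driven beta-lactamase reporter was quantified in GripTite HEK 293 cells. Compound series ran for 18 hrs; curves were normalized to T3 and DMSO controls and fitted to yield EC50.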

SMILES strings stand for the structures. Records with an inconclusive call do not appear. Active and inactive are the calls of the source. Unless noted, calls come from the whole dose curve.

Chain of Vitamin D3 receptor (Homo sapiens) (P11473 whole entry, looked up): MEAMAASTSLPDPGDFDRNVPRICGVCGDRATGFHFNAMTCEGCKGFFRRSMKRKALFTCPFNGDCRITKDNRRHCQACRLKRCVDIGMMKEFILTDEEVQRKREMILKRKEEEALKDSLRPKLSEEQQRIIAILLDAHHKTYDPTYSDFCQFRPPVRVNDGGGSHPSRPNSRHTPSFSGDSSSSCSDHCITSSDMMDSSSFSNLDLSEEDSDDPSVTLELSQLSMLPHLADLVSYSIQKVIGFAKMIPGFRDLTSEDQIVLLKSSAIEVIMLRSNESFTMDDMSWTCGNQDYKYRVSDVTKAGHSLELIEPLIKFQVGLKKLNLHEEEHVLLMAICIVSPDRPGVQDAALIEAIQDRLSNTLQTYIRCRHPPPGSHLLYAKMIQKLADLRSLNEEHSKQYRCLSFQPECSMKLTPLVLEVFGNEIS
Chain of Estrogen receptor (Homo sapiens) (P03372 whole entry, looked up): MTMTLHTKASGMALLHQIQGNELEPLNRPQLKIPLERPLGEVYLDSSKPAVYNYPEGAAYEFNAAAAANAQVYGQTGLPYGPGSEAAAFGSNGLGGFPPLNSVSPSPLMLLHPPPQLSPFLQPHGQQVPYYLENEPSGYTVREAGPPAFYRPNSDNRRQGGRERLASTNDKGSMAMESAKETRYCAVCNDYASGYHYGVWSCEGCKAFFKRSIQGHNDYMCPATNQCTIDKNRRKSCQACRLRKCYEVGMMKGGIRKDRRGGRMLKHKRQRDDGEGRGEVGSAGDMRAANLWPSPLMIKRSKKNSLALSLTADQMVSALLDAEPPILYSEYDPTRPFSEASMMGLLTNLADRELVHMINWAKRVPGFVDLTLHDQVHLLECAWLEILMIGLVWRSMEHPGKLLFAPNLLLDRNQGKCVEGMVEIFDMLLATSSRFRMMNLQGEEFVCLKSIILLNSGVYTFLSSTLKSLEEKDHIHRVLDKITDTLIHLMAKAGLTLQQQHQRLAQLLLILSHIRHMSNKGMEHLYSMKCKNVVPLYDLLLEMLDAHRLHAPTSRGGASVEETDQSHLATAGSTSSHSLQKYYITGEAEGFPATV
Chain of Nuclear receptor subfamily 1 group I member 2 (Rattus norvegicus) (Q9R1A7 whole entry, looked up): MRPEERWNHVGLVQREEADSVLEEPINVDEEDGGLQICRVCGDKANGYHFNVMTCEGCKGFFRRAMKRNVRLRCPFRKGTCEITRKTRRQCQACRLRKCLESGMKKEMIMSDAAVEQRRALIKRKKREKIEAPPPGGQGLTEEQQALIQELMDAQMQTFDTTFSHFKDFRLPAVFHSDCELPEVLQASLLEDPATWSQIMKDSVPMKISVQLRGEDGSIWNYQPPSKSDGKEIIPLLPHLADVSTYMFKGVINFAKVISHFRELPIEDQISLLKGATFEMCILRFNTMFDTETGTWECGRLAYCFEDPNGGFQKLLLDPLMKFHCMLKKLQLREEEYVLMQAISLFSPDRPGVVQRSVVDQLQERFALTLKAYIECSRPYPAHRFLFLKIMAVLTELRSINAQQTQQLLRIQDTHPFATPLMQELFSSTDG
Chain of Peroxisome proliferator-activated receptor alpha (Homo sapiens) (Q07869 whole entry, looked up, the tested form may be a part): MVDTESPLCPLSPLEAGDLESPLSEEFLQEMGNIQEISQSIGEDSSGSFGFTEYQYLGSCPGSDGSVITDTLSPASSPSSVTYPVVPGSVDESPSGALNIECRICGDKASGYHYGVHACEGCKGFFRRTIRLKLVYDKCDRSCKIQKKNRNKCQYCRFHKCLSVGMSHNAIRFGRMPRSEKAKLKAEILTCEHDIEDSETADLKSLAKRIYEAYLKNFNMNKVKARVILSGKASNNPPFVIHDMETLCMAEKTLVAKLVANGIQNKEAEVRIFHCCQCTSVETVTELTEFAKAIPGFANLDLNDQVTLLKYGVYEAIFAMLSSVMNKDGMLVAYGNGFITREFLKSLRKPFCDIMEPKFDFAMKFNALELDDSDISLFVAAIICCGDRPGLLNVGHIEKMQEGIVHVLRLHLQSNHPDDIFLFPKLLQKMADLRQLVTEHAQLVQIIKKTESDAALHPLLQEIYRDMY
Chain of Retinoic acid receptor RXR-alpha (Homo sapiens) (P19793 whole entry, looked up): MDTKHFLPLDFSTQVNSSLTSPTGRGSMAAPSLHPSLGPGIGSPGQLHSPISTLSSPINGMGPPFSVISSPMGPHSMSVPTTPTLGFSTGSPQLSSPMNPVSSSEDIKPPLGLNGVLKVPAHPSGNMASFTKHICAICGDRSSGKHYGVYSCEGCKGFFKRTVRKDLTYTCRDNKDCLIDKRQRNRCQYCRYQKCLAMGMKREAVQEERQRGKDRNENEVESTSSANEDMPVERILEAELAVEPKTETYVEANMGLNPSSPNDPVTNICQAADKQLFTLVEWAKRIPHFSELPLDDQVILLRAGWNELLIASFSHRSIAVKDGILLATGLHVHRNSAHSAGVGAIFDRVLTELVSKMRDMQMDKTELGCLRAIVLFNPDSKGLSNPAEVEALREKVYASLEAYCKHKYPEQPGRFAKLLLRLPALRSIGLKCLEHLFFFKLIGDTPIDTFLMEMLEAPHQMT
Chain of Peroxisome proliferator-activated receptor gamma (Homo sapiens) (P37231 whole entry, looked up): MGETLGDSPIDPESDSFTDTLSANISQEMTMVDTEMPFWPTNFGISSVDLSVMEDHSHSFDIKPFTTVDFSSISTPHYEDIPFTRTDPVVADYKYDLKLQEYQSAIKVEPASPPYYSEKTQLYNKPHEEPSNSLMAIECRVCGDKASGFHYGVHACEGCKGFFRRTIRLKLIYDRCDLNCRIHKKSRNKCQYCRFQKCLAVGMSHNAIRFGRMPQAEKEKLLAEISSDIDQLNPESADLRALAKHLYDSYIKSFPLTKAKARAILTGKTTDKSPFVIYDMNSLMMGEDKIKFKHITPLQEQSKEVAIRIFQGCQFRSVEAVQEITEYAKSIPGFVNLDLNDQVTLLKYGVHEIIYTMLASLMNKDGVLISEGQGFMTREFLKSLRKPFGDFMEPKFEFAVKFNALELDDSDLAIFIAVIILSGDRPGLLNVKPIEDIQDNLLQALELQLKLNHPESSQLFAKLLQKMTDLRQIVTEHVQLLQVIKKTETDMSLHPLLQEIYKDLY
Chain of Thyroid hormone receptor beta (Homo sapiens) (P10828 whole entry, looked up): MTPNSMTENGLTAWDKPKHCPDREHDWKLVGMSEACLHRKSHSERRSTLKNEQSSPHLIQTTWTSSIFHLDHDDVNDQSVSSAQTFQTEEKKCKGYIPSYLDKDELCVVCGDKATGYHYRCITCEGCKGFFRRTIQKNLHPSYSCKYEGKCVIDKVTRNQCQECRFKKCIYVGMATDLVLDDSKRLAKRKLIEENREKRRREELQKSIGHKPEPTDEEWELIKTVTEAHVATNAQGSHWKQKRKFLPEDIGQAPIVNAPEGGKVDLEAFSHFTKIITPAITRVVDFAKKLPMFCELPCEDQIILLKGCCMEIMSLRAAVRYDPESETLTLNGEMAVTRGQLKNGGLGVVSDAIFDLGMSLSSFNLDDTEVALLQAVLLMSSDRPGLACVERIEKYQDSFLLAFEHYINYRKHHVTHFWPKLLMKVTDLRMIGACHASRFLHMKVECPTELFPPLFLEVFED

For the compound `CC(C)OC(=O)c1ccccc1C(=O)OC(C)C`, the Potency entry in [1], in [2], in [4], in test [5], in test [8] and in [16] was “inactive” in each case. In addition, the result in [3], in [6] and in test [18] was inactive. Also, the max response in test [7] is -10.4%; in test [9] it was -19.4%; in [10], -1.37% (inactive); in test [13], -0.635% (inactive); in [14], 0.0901% (inactive); in test [15], -5.59% (inactive). The max response in test [17] was 2.54% (inactive). Besides, the activation in [11] is -2.02% (inactive); in test [12], 1.05% (inactive).
Regarding `O=C(Cl)c1cc(Cl)cc(Cl)c1`, the Potency entry in test [1], in test [2], in [4], in test [5], in test [8] and in test [20] was “inactive” each time. The Potency entry in test [16] was “inactive”. In addition, the max response in test [19] is 16%; in test [7], -4.35%; in test [9], 3.33%; in [13] it was -3.03% (inactive); in [14], -8.26% (inactive); in [15], -4.86% (inactive). Moreover, the max response in [17] was 2.44% (inactive). Besides, the outcome in [3], in test [6] and in test [18] was inactive. Further, the values for the activation in [11] and in test [12] were -1.64% (inactive) and 2.73% (inactive), respectively.
With `CC/C=C\CCOC(=O)c1ccccc1O`, the Potency entry in test [1], in [4], in test [5], in [8], in test [20] and in [16] was “inactive” in each case. Besides, the Potency in test [2] was 25.1 µM (active). Also, the max response is -19.1% in [19]; -9.64% in test [7]; -7.38% in test [9]; 0.792% (inactive) in [10]; 0.589% (inactive) in test [13]; 6.72% (inactive) in test [14]. Moreover, the max response in test [15] was 0.746% (inactive); in test [17], 5.21% (inactive). In addition, the outcome in test [3], in [6] and in test [18] was inactive. Moreover, the activation in test [11] is -0.397% (inactive); in test [12], 1.45% (inactive).
Take `C=CC(=O)OCC[N+](C)(C)C`: the Potency result in test [1], in [2], in [4], in [5], in test [20] and in test [16] was “inactive” in each case. Moreover, the max response in test [19] is 35.3%; in test [7] it was 1.33%; in test [9], 1.52%; in test [10] it was 1.59% (inactive); in [14] it was 1.86% (inactive); in [15] it was -5.74% (inactive). The max response in test [17] was -0.896% (inactive). Also, the compound was classed as inactive in test [3] and in [6]. The activation in test [12] is 0.372% (inactive).
Consider `CC1(C)C(=O)N(Cl)C(=O)N1Cl`, for which the Potency entry in test [1], in test [2], in test [4], in test [5], in test [8] and in test [20] was “inactive” throughout. For the same compound, the Potency result in [16] is “inactive”. Moreover, the call in test [3], in test [6] and in test [18] was inactive. Further, the max response is -24.2% in [7]; 1.31% in [9]; -12.2% (inactive) in test [10]; -0.353% (inactive) in test [13]; -14.6% (inactive) in [14]; -4.37% (inactive) in test [15]. Besides, the max response in [17] is -0.522% (inactive). The activation in test [12] is 0.743% (inactive).
Take `CC(C)(C)C1CCC(O)CC1` (stereo unspecified): the Potency result in test [1], in [2], in test [4], in [5], in [20] and in test [16] was “inactive” each time. Moreover, the max response in [19] is -7.35%; in [9], -0.1%; in test [10], 3.31% (inactive); in test [14] it was 2.04% (inactive); in [17], 1.71% (inactive). Also, the compound was classed as inactive in test [3], in [6] and in test [18]. Besides, the activation in test [11] is 0.471% (inactive).

For the origin of these results see PubChem BioAssay (NCATS).
